Screening data (PubChem)
Sampled rows, rich in hits. Any-hit rate of the full collection: about 12%.
Cycloheximide cs = Cycloheximide Counterscreen for Small Molecule Inhibitors of Shiga Toxin | cell reporter, cycloheximide protein synthesis inhibition counterscreen | max response, % | actives 12% (n = 300,000) | AID 2314, 2010; in the data active = max response mostly above about 13%, no sharp cut-off; inactive = mostly below about 14%; note: read at 38.3 µM for the half of the compounds with a filed dose; 0% is about no effect
Shiga toxin inh = A qHTS for Small Molecule Inhibitors of Shiga Toxin. Vero cells, Shiga toxin protein synthesis inhibition reporter. inhibition, % at 38.7 µM. actives 9.2% (n = 290,000); in the data active = inhibition mostly above about 28%, no sharp cut-off; inactive = mostly below about 43%; note: 0% is about no effect
Lassa entry inh = qHTS for Inhibitors of binding or entry into cells for Lassa Virus. Lassa virus pseudotype entry inhibition, cell reporter. Potency, µM (doses to about 37.9 µM), for the others: at the top dose activity change, negative = inhibition, usual class: inhibitors. actives 1.2% (n = 300,000). AID 540256, 2011; calls by dose curve; tested in HEK293 cells; note: potency is the fitted concentration of half-maximal effect; % is set by controls: 0 for no effect and ±100 for the full control effect; nearly all actives have a fitted effect of over 50% in size
MARV entry inh = qHTS for inhibitors of binding or entry into cells for Marburg Virus. Marburg virus pseudotyped entry inhibition, cell reporter. Potency, µM (doses to about 37.8 µM), inactives show at the highest dose activity change, negative = inhibition, hits mostly inhibitors. actives 1.8% (n = 300,000); calls by dose curve; tested in HEK293 cells; note: potency is the fitted concentration of half-maximal effect; % is set by controls: 0 for no effect and ±100 for the full control effect
* hit, by the source's call; ? = inconclusive; / = not tested or not shown; ! = not confirmed by another sample; [ ] = another dose, or the depositor's remark.

SMILES	Cycloheximide cs	Shiga toxin inh	Lassa entry inh	MARV entry inh
Cc1cc(C(=O)Nc2ccc(C#N)cc2)on1	8	5	/	/
O=C/C(=C\Nc1ccccn1)c1nc2cc(Cl)ccc2o1	47*	63*	?	?
COCCN(C(=O)COC(=O)c1ccccc1Oc1ccccc1)c1c(N)n(Cc2ccccc2)c(=O)[nH]c1=O	4	23	0%	-23%
CC(C)n1c(CSCc2ccc(Cl)cc2Cl)n[nH]c1=S	-3	-10	?	?
CC(C)(C)c1ccc(C(=O)NCC(=O)N2CCCC2)cc1	26*	37	3%	21%[46.1 µM]
O=C(Nc1ccc(N2CCOCC2)cc1)c1cc(F)c(F)cc1Cl	35*	56*	21%	12%
COc1ccc(O)c(/C=N/n2c(-c3ccco3)csc2=Nc2cccnc2)c1	-2	-21	?	-2%
CC(C)(C)OC(=O)N1CCC(c2c(C(=O)NCCN3CCOCC3)cnn2-c2ccccc2)CC1	/	/	1%[46.1 µM]	/
CC(=O)c1ccc(OCCCC(=O)Nc2cccc(S(=O)(=O)N3CCCCC3)c2)cc1	/	/	-27%	-24%
CO/N=C/c1ccc(N2CCCC2)c([N+](=O)[O-])c1	31*	53	-26%	?
CC1CCN(C(=O)C2CCN(S(=O)(=O)c3cccc4nonc34)CC2)CC1	-2	-13	-29%	-1%
COc1ccccc1/C=C1\SC(=S)N(CCC(=O)NCCc2ccc(O)cc2)C1=O	21*	10	?	?
Cc1ccc(C(=O)NCC(=O)N2CCCCCC2)cc1	50*	46*	25%[46.1 µM]	?
CCOc1ccccc1NC(=O)CSc1cn(CC(=O)N2CCCCCC2)c2ccccc12	/	/	15%[46.1 µM]	/
Cc1cc(C)cc(NC(=O)CSCc2nc3c(nnn3Cc3ccc(F)cc3)c(=O)[nH]2)c1	/	/	-6%	-6%
O=C(c1cc(-c2ccc(Cl)cc2Cl)on1)N1CCCCCC1	38*	99*	?	?
O=C(NCc1ccc2c(c1)OCO2)c1cccc([N+](=O)[O-])c1	1	-5	17%	0%
C/C(=N\NC(=O)c1c(Cl)cnn1C)c1ccc(NC(=O)c2ccncc2)cc1	16*	16	-1%	-19%
Nc1ccc(OCCc2ccccc2)cc1	31*	29*	10%[46.1 µM]	1%[46.1 µM]
CCOC(=O)Cc1csc(NC(=O)CCCc2ccccc2)n1	7	9	/	/
CC(CN1CCOCC1)OC(=O)/C=C/c1ccccc1 (stereo not given)	44*	84*	21%	19%[46.1 µM]
CCn1cc(SCC(=O)N2CCOCC2)c2ccccc21	30*	68*	/	/
Cc1ccc(N/C=C2/Sc3ccccc3NC2=O)cc1	45*	70*	/	/
O=C(CCCc1ccccc1)NCc1cn2ccsc2n1	17*	15	/	/
CN(c1cnn(-c2ccccc2)c(=O)c1Cl)n1cccc1	34*	56*	0%	?
SMILES	Cycloheximide cs	Shiga toxin inh	Lassa entry inh	MARV entry inh
Cn1c(CNC(=O)c2ccc(Cl)cc2)nnc1SCC(=O)NC1CCCC1	-8	1	12%[46.1 µM]	11%[46.1 µM]
CCOc1ccc(C(=O)NCC(=O)OCC(=O)N2CCCCC2)cc1	11	-3	4%	10%[46.1 µM]
COc1ccc(Br)cc1C(=O)Nc1ccc(O)cc1	17*	41*	-10%	25%
Cc1cc(C)cc(N(CC(=O)NC2CCCC2)C(=O)CCC(=O)Nc2cc(C)ccn2)c1	-4	-13	?	-1%[46.1 µM]
COc1ccc(CCC(=O)NCc2ccco2)cc1	-3	11	0%	?
COc1ccc(-c2csc(N)n2)cc1F	39*	64*	/	/
COc1ccc(-c2cc(C(=O)N3CCCC3)no2)cc1OC	20*	86*	18%[46.1 µM]	-26%[46.1 µM]
CC(=O)CSc1nc2ccccc2o1	27*	57*	3%	?
Clc1ccc(CCNc2nc3cc(Cl)c(Cl)cc3n3cnnc23)cc1	/	/	2%[46.1 µM]	2%[46.1 µM]
O=C(c1ccccc1)c1c(O)cc(-c2ccccc2)oc1=O	5	8	2%	-13%
COc1ccc(-c2nsc3c(N4CCCC4)ncnc23)cc1	49*	118*	?	?
CCC(CCC(=O)NNC(=O)Cc1ccc([N+](=O)[O-])cc1)C(=O)O (stereo not given)	-3	17	/	/
Cc1nn(S(=O)(=O)c2ccccc2)c(C)c1S(=O)(=O)N1CCC(C)CC1	-1	10	2%[46.1 µM]	/
CCN1CCN(c2ccc(NC(=O)c3ccc(F)cc3)cc2Cl)CC1	30*	43*	-14%	?
CC1(O)c2ccccc2C(=O)N1Cc1ccccc1 (stereo not given)	0	11	-6%	1%
Cc1cc(=O)oc2cc(NC(=O)CCOc3ccccc3)ccc12	19*	32*	-14%	-22%[46.1 µM]
O=C(Nc1ccc2snnc2c1)N1CCOCC1	-5	-2	3%	4%
CCOC(=O)Cc1c(C)c2ccc(N(CC)CC)cc2oc1=O	19*	100*	-8%	-3%
O=C(CSc1nnc(-c2ccncc2)o1)Oc1ccccc1	-2	-9	10%	5%
O=C(CCN1CCCCC1)Nc1ccc(Br)cc1C(=O)c1ccccc1	-4	-11	-9%[46.1 µM]	13µM*
O=C(NC(=S)Nc1cc(-c2nc3ccccc3[nH]2)ccc1Cl)c1ccc2c(c1)OCO2	70*	78*	?	-27%
CN(C(=O)c1ccco1)c1nnc(C23CC4CC(CC(C4)C2)C3)s1	57*	83*	13%	?
CC(=NCc1ccc(F)cc1)c1c(O)n(C)c(=O)n(C)c1=O	-4	14	-5%	0.33µM*
COC(=O)CCC(=O)NC(=S)Nc1ccc(S(=O)(=O)N2CCCC2)cc1	-11	-6	/	/
CC(=O)c1sc(NC(=O)C=C(C)C)nc1C	44*	66*	8%	1%
SMILES	Cycloheximide cs	Shiga toxin inh	Lassa entry inh	MARV entry inh
O=C(Nc1ccc(F)cc1F)c1cc(=O)n(-c2ccccc2)c(=O)[nH]1	1	-9	/	/
CN(C)c1ccc(/C=N/Nc2cccc(C(=O)O)c2)cc1	68*	198*	/	/
COc1cc2c(cc1OC)C(COc1ccc(C(C)C)cc1)N(C(=O)c1ccc(S(=O)(=O)N3CCCC3)cc1)CC2 (stereo not given)	/	/	-22%[46.1 µM]	/
CCC(=O)NCCc1nc2cc(NC(=O)c3cccc(Br)c3)ccc2n1C	/	/	29%[46.1 µM]	/
CCOC(=O)C1=CN(CCC=C(C)C)C(=O)NC1c1ccccc1 (stereo not given)	/	/	?	7%[14.2 µM]
C=CCn1c(CCCNC(=O)c2ccccc2OC)nc2ccccc21	6	25	/	/
